AC50 data for 1 compound are collected here from PubChem BioAssay AID493243 (Broad Institute, 2011).

Active and inactive are the calls of the source. How the calls were made is not given here.

In general, AC50 refers to the concentration giving half of the maximal activity seen.

The nature of this experiment: GFP fluorescence signal inhibitors, dose response, artefact control, biochemical, plate reader, dry powder (AID 493243). The conditions noted are these: GFP fluorescence counter-screen. Background: A counterscreen serves to expose hits that act by an unwanted route or on another target.

Regarding `CCn1nc(/C=C/c2ccccc2)nc2c(=O)n(C)c(=O)nc1-2`, the concentration at half-maximal activity (AC50) was 221 nM (active).
